# Values without a mark were called inactive. Active and inactive are the calls of the source.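 Rule for the calls: active = IC50, the dose giving half inhibition, at or below 10 µM; inactive = IC50 above 10 µM.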
# Assay: displacement of TO-PRO-1 from d(CAG) DNA duplex, late-stage follow-up, counter-screen for r(CAG) RNA repeat binder project, biochemical, fluorescence, 5'CAG/3'GTC DNA, powders, MedChem round 1 (AID 743498)
# Conditions: DNA d(CAG) repeat TO-PRO-1 dye displacement
row,SMILES,IC50
1,NC(=O)c1cc(NC(=O)/C=C/c2cn(-c3ccccc3)nc2-c2ccc(F)cc2)c(F)cc1F,> 29.9 µM
2,CN(C)CCCNC(=O)/C=C/c1cn(-c2ccccc2)nc1-c1ccccc1,> 29.9 µM
3,O=C(/C=C/c1cn(-c2ccccc2)nc1-c1ccccc1)N1CCN(CC(=O)N2CCCC2)CC1,> 29.9 µM
4,CN(C)C(=O)C1CCN(C(=O)/C=C/c2cn(-c3ccccc3)nc2-c2ccccc2)CC1,> 29.9 µM
5,O=C(/C=C/c1cn(-c2ccccc2)nc1-c1ccccc1)Nc1cc(S(=O)(=O)N2CCCC2)ccc1Cl,> 29.9 µM
6,CCN(c1ccccc1)S(=O)(=O)c1ccc(NC(=O)c2oc3ccc(F)cc3c2C)cc1,> 29.9 µM
7,Cc1c(C(=O)Nc2ccc(S(=O)(=O)N(C)Cc3ccccc3)cc2)oc2ccc(F)cc12,> 29.9 µM
8,NS(=O)(=O)c1ccc(NC(=O)/C=C/c2cn(-c3ccccc3)nc2-c2cccc(Cl)c2)cc1,> 29.9 µM
9,N#C/C(=C/c1cn(Cc2ccccc2)nc1-c1cccnc1)C(=O)Nc1ccc(C(=O)O)cc1,> 29.9 µM
10,O=C(/C=C/c1cn(-c2ccccc2)nc1-c1ccc2ccccc2c1)Nc1ccc(C(=O)O)cc1,3.53 µM (active)
11,CN1CCC(N(C)C(=O)/C=C/c2cn(-c3ccccc3)nc2-c2ccccc2)CC1,> 29.9 µM
12,CCOC(=O)N1CCC(NC(=O)/C=C/c2cn(-c3ccccc3)nc2-c2ccccc2)CC1,> 29.9 µM
13,CN1C(=O)/C(=C/c2cn(-c3ccccc3)nc2-c2ccccc2)c2ccccc21,> 29.9 µM
14,COc1ccc(NC(=O)/C=C/c2cn(-c3ccccc3)nc2-c2ccc(OC)cc2)cc1,> 29.9 µM
15,O=C(/C=C/c1cn(-c2ccccc2)nc1-c1ccccc1)NCc1ccccc1,> 29.9 µM
16,COc1ccc(-c2nn(-c3ccccc3)cc2/C=C/C(=O)Nc2ccc(C(=O)O)cc2)cc1,3.83 µM (active)

row,SMILES,IC50
1,Cc1ccc(-c2nn(-c3ccccc3)cc2/C=C/C(=O)Nc2ccc(S(N)(=O)=O)cc2)cc1,> 29.9 µM
2,O=C(/C=C\c1cn(-c2ccccc2)nc1-c1ccc(F)cc1)Nc1ccc(C(=O)O)cc1,4.76 µM (active)
3,N#C/C(=C/c1cn(-c2ccccc2)nc1-c1cccnc1)C(=O)Nc1ccc(C(=O)O)cc1,28.6 µM
4,Cc1ccc(-c2nn(-c3ccccc3)cc2/C=C/C(=O)Nc2cccc(S(N)(=O)=O)c2)cc1,> 29.9 µM
5,O=C(/C=C/c1cn(-c2ccccc2)nc1-c1ccccc1)NCCO,> 29.9 µM
6,COC(=O)c1ccc(NC(=O)/C=C/c2cn(CCC#N)nc2-c2ccc(F)cc2)cc1,> 29.9 µM
7,CC(=O)NS(=O)(=O)c1ccc(NC(=O)/C=C/c2cn(-c3ccccc3)nc2-c2ccccc2)cc1,3.6 µM (active)
8,COc1ccc(-c2nn(-c3ccccc3)cc2/C=C/C(=O)Nc2cccc(NC(C)=O)c2)cc1OC,> 29.9 µM
9,O=C(/C=C/c1cn(-c2ccccc2)nc1-c1ccccc1)NCCc1c[nH]c2ccccc12,> 29.9 µM
10,CS(=O)(=O)Nc1cc(NC(=O)/C=C/c2cn(-c3ccccc3)nc2-c2ccccc2)ccc1F,12.2 µM
11,CCN1CCN(C(=O)/C=C/c2cn(-c3ccccc3)nc2-c2ccccc2)CC1,> 29.9 µM
12,CCN(CC)C(=O)/C=C/c1cn(-c2ccccc2)nc1-c1ccccc1,> 29.9 µM
13,Cc1c(C(=O)Nc2ccc(S(=O)(=O)Nc3ncccn3)cc2)oc2ccc(F)cc12,> 29.9 µM
14,Cc1c(C(=O)Nc2ccc(S(=O)(=O)NCCCN3CCOCC3)cc2)oc2ccc(F)cc12,> 29.9 µM
15,CNC(=O)Cc1ccc(NC(=O)/C=C/c2cn(-c3ccccc3)nc2-c2ccc(F)cc2)cc1,> 29.9 µM
